In PubChem BioAssay AID463173 (ICCB-Longwood Screening Facility, Harvard Medical School, 2010) one finds survival data, which are given here for 95 compounds.

Structures are written as SMILES. The campaign covered roughly 52,000 compounds. About 4,300 (8.3%) were called active. Rule as the data show it: active = survival mostly below about 52% (no sharp cut-off); inactive = mostly above about 56%. This excerpt belongs to a sample that is enriched for actives.

The subject of the test is DeltatarO mutant. Nature of the test: growth inhibition of S. aureus wild type versus tarO mutant, primary screen, teichoic acid synthesis inhibitors, RN4220, OD600 (AID 463173). Particulars: OD600, 18 h, active compounds read low, screened at 18.75 µg/mL (by protocol).
On to `Cc1ccc2nc(N(Cc3cccnc3)C(=O)c3cccs3)sc2c1`, for which the survival is 71% (inactive). Turning to `Cc1nn(CCC(=O)Nc2cc(F)ccc2F)c(=O)c2nn(-c3ccccc3)c(C)c12`, the survival is 99% (inactive).

Regarding `O=C(c1ccc2c(c1)OCO2)c1cn(Cc2ccc(Cl)cc2)c2ccc(F)cc2c1=O`, the survival is 55% (active). For the compound `CCOc1ccccc1NC(=O)N(Cc1ccc(C)o1)C1CCN(C(C)=O)CC1`, the survival is 101% (inactive). As for `COc1cc(OC)c(NC(=O)N2CC=C(c3c[nH]c4ccccc34)CC2)cc1Cl`, the survival is 75% (inactive).

On to `Nc1nnc(SCC(=O)C2CC2)s1`, for which the survival was 80% (inactive).

Turning to `Cn1nc(-c2ccc(OCC(=O)Nc3cccc(C(F)(F)F)c3)cc2)c2ccccc2c1=O`, the survival is 78% (inactive). `CCOC(=O)N1CCc2c(sc3c2c(=O)n(CCc2ccccc2)c(=O)n3Cc2c(F)cccc2Cl)C1`: the survival was 85% (inactive). `COc1ccc(NC(=O)CC2C(=O)N(c3ccc(C)cc3)C(=O)N2Cc2ccc(C)cc2)cc1` (stereo not given): the survival was 68% (inactive). Regarding `CC1CCC(N2CC(=O)N(C3CCCC3)C(c3ccc(Cl)cc3)C2=O)CC1` (stereo not given), the survival is 79% (inactive). As to `O=C(CSc1nnc(-c2cccc(F)c2)c(-c2cccc(F)c2)n1)NC1CCCCC1`, the survival is 73% (inactive).

With `COc1cccc(CN(C(=O)c2oc3cc(C)ccc3c2C)C2CCS(=O)(=O)C2)c1` (stereo not given), the survival was 57% (inactive). Regarding `CCn1c(=O)cc(OCC(=O)NCc2ccccc2Cl)c2ccccc21`, the survival is 40% (active). Consider `Cc1ccc(NC(=O)Cn2nnc(C(=O)NCCc3ccccc3)c2N)cc1C`, for which the survival was 46% (active). In the case of `CN(C(=O)CSc1nc2ccccc2n1CC(=O)NCc1ccc(F)cc1)c1ccc(F)cc1`, the survival was 128% (inactive).

As to `COc1ccccc1Cn1ccn(Cc2ccc(C)cc2)c(=O)c1=O`, the survival is 112% (inactive). As for `COc1ccc(C(=O)NCCSc2c[nH]c3ccccc23)cc1OC`, the survival is 76% (inactive). In the case of `Cc1cccc(-c2noc(CNC(=O)c3ccccc3Br)n2)c1`, the survival was 72% (inactive). Turning to `CCS/C=C/C#CC1(O)CCCCC1`, the survival is 90% (inactive). In the case of `COc1cc2c(cc1OC)C(c1cccc(Cl)c1)CC(=O)N2` (stereo not given) it was 63% (inactive); in that of `CCOc1ccc2oc(=O)cc(CN3CCN(c4ccccc4)CC3)c2c1`, 83% (inactive). Regarding `CCOc1ccc(C(=O)c2cn(Cc3ccccc3)c3c(F)cc(F)cc3c2=O)cc1`, the survival was 78% (inactive). For the compound `O=C(Nc1ccc(F)c(F)c1)c1cc(S(=O)(=O)NC2CCCC2)ccc1F`, the survival is 118% (inactive). Take `O=C(Cn1ncc2c3ccccc3n(Cc3ccccc3F)c2c1=O)NCCCc1ccccc1`: the survival was 81% (inactive). With `Cc1cc(C)c(S(=O)(=O)N2CCC(N3CCN(Cc4ccccc4)C(=O)C3=O)CC2)c(C)c1`, the survival was 68% (inactive). For `CC1CCCN(S(=O)(=O)c2cc(C(=O)NCCc3ccccc3)n(C)c2)C1` (stereo not given) the value was 73% (inactive). Turning to `CCOc1ccc(CCNC(=O)c2cccc(-n3c(C)nc4cccnc43)c2C)cc1`, the survival was 79% (inactive).

For the compound `Cc1cc(C)cc(OCC(=O)N2CCC(c3nc4ccccc4s3)CC2)c1`, the survival is 85% (inactive).

Regarding `O=C(Nc1cccc(Cl)c1Cl)c1cc2nc(-c3ccc(Cl)cc3)cc(C(F)(F)F)n2n1`, the survival was 93% (inactive). In the case of `CCOc1ccc(-n2c(-c3ccc(C)cc3)nc3c(cnn3-c3ccccc3)c2=O)cc1` it was 42% (active); in that of `Cn1c(=O)c(=O)n(C)c2cc(N3CCOCC3)c(NS(=O)(=O)c3ccc(Cl)cc3)cc21`, -1% (active); in that of `O=C(CSc1cn(CC(=O)N2CCOCC2)c2ccccc12)Nc1ccccc1F`, 88% (inactive).

As for `COc1ccc(C(=O)Nc2nnc(S(=O)(=O)N3CCN(c4ccc(F)cc4)CC3)s2)cc1`, the survival was 56% (inactive). Turning to `CCCCN(CC)C(=O)Cn1c(=O)n(-c2ccc(OCC)cc2)c(=O)c2c3c(sc21)CCCC3`, the survival was 89% (active). As to `COCC(=O)NCc1ccc2c(c1)OCO2`, the survival was 104% (inactive).

Turning to `COc1ccc(-n2nc(C(=O)NCCc3ccc(OC)c(OC)c3)c3c4ccccc4n(C)c3c2=O)cc1Cl`, the survival was 95% (inactive). Take `CC(=O)N1CCN(C2=NC(=O)C(=C3CCCCC3)S2)CC1`: the survival is 75% (inactive). For `CCOC(=O)c1cnc2c(ccc3ccccc32)c1Nc1cccc(Cl)c1` the value was 14% (active); for `COc1cc(NC(=O)c2noc3c2CC(C(C)(C)C)CC3)cc(OC)c1OC` (stereo not given), 40% (active); for `CS(=O)(=O)N1CCSC1c1ccc(Cl)cc1Cl` (stereo not given), 109% (inactive). For `CCN(CC)S(=O)(=O)c1ccc2oc(C(=O)NCc3ccccc3OC)c(C)c2c1`, the survival is 71% (inactive). As to `CC(=O)Nc1ccc(S(=O)(=O)N2CCC(NC(=O)Nc3cccc(F)c3)CC2)cc1`, the survival is 91% (inactive). Turning to `Cc1cc(C)cc(NC(=O)COCc2cc(-c3ccc4c(c3)OCO4)on2)c1`, the survival was 55% (inactive). On to `O=C(NCCCc1ccccc1)c1nn(-c2ccccc2)nc1CO`, for which the survival is 77% (inactive). As for `CCOCN(C(=O)Cn1c(C(C)O)nc2ccccc21)c1c(C)cccc1CC` (stereo not given), the survival was 83% (inactive). For `CN(C)c1ccc(CNC(=O)C2COc3ccccc3C2)cc1` (stereo not given) the value was 32% (active). In the case of `COCCN(C(=O)c1ccco1)c1nnc(-c2ccc(F)cc2)s1` it was 58% (inactive); in that of `Cc1cccc(OCC(=O)Nc2cccc(C(=O)OCc3cc(=O)n4c(C)csc4n3)c2)c1`, -5% (active).

As for `CCOC(=O)c1ccc(NC(=O)c2c(NC(C)=O)sc3c2CCC(C)C3)cc1` (stereo not given), the survival is 47% (inactive).

For the compound `COC(=O)c1ccc2c(=O)n(CCCCCC(=O)NCc3ccc(OC)cc3)c(=O)[nH]c2c1`, the survival is 71% (inactive). `COc1ccccc1N1CCN(C(=O)Cc2c(C(=O)O)c(C)cn2C)CC1`: the survival was -5% (active).

Consider `CCC(CC)C(=O)Nc1nnc(S(=O)(=O)N2c3ccccc3CC2C)s1` (stereo not given), for which the survival was 61% (inactive). As for `CCOC(=O)c1noc2ncn(CC(=O)O)c(=O)c12`, the survival was 54% (inactive). As to `COc1ccc(C2C(=O)N(C3CCC(C)CC3)CC(=O)N2CCC2=CCCCC2)cc1OC` (stereo not given), the survival is -1% (active). Consider `Cc1ccc(-c2noc(CN(C3CCCCC3)S(=O)(=O)c3ccc(F)cc3)n2)cc1`, for which the survival is 78% (inactive). In the case of `CCOc1ccccc1NC(=O)CN(c1cc(C)cc(C)c1)S(=O)(=O)c1c(C)nn(C)c1C`, the survival was 89% (inactive). For the compound `CCc1nnc2c3ccccc3nc(Nc3ccccc3OC)n12`, the survival is 57% (inactive). As for `O=C(c1cccs1)N1CCCC(c2nc3c(nnn3Cc3ccc(F)cc3)c(=O)[nH]2)C1` (stereo not given), the survival is 101% (inactive). Turning to `CCN1C(C(=O)c2ccccc2)=C(OC(=O)C(C)C)c2ccccc2S1(=O)=O`, the survival was 67% (inactive). With `O=C(COc1ccccc1[N+](=O)[O-])Nc1cc(-c2nc3cc(Cl)ccc3o2)ccc1Cl`, the survival is 66% (inactive). For `CCCc1nc2ccccc2n1CC(O)COc1ccccc1` (stereo not given), the survival was 69% (inactive).

In the case of `CCOc1ccc(NC(=O)c2ccc3c(=O)n4nc(Nc5ccccc5C)sc4nc3c2)cc1`, the survival is 113% (inactive). Regarding `COc1ccc(CNC(=O)c2cccc(-n3cnc4cccnc43)c2C)cc1`, the survival is 90% (inactive). `CCCC1(C(=O)OC)NC(c2ccc(OC)c(OC)c2)C2C(=O)N(c3ccc4c(c3)OCO4)C(=O)C21` (stereo not given): the survival was 84% (inactive). With `Cc1ccc(OCCn2c(CNc3ccccc3C)nc3ccccc32)cc1`, the survival is 42% (active).

As for `Cc1nn2c(=O)cc(COC(=O)c3ccc(NC(=O)c4cccc(Br)c4)cc3)nc2s1`, the survival is 97% (inactive). In the case of `CC(=O)Nc1ccc(Nc2ncnc3sc4c(c23)CCCC4)cc1` it was 76% (inactive); in that of `Cc1ccc(Cn2c(CCNC(=O)c3cccc(C)c3)nc3ccccc32)cc1`, 60% (inactive).

Regarding `COc1cccc(Cc2nc3ccccc3nc2SCC(=O)NCCc2ccccc2)c1`, the survival is 87% (inactive). As for `CC(=O)c1ccc(NS(=O)(=O)c2ccc(-c3cc(C)no3)s2)cc1`, the survival is 122% (inactive). Consider `COc1cccc(C(=O)Nc2nc(-c3nnn(-c4ccccc4C(F)(F)F)c3C)ns2)c1`, for which the survival was 87% (inactive).

Regarding `CCc1ccc(N2CC(C)Cn3c2nc2c3c(=O)n(CC(=O)O)c(=O)n2C)cc1` (stereo not given), the survival is 77% (inactive). `COc1ccc(OC)c(NC(=O)Cc2c(C)n(C(=O)c3ccc(Cl)cc3)c3ccc(OC)cc23)c1`: the survival was 74% (inactive). Regarding `COc1ccc(CNC(=O)c2ccc3c(c2)N(Cc2ccccc2)C(=O)c2ccccc2S3(=O)=O)cc1`, the survival is 83% (inactive).

Regarding `COc1ccc(Nc2ncnc3sc4c(c23)CCCC4)cc1`, the survival is 69% (inactive). As for `CCc1ccc(-c2nc(CS(=O)CC(=O)NCCc3ccc(Cl)cc3)c(C)o2)cc1` (stereo not given), the survival was 91% (inactive). In the case of `COC(=O)C(Cc1c[nH]c2ccccc12)NC(=O)COc1cccc(C)c1` (stereo not given) it was 65% (inactive); in that of `Cc1nn(CC(=O)Nc2ccc(OC(F)(F)F)cc2)c(=O)c2c(C)n(-c3ccc(Cl)cc3)nc12`, 25% (active); in that of `CCC(C)S(=O)(=O)c1oc(-c2ccc(F)cc2)nc1S(=O)(=O)c1ccc(F)cc1` (stereo not given), 41% (active).

Consider `COc1ccccc1NC(=O)Cn1c(=O)n(Cc2ccco2)c(=O)c2oc3ccccc3c21`, for which the survival was 67% (inactive).

For the compound `CC1CCc2c(sc(NC(=O)Cc3ccccc3)c2C(=O)Nc2ccc(Cl)cc2)C1` (stereo not given), the survival is 57% (inactive). For `CCc1ccc(-c2nn(-c3ccc(OC)cc3)c3c2cnc2ccc(OC)cc23)cc1`, the survival is 14% (active).

As for `Cc1ccc(NCc2nc3ccccc3n2CCOc2ccccc2C)cc1`, the survival was 3% (active). Take `CCc1cccc(CC)c1N(COC)C(=O)Cn1c(CC)nc2ccccc21`: the survival is 69% (inactive). For the compound `CC(=O)N1CCc2cc(CNS(=O)(=O)c3ccc(Br)s3)ccc21`, the survival was 73% (inactive). Regarding `COc1ccc(CNC(=O)c2ccc3c(c2)CCN3S(=O)(=O)c2ccc(C)cc2)cc1`, the survival was 55% (inactive). For `COc1cccc(CSc2nc3n(n2)C(c2cccnc2)C(C(=O)Nc2ccccc2C)=C(C)N3)c1` (stereo not given), the survival is 74% (inactive). In the case of `COc1ccc(CN(C(=O)c2ccco2)c2ccccc2)cc1` it was 96% (inactive); in that of `COc1ccc(CNS(=O)(=O)c2cnc(N)nc2)c(OC)c1`, 83% (inactive).

With `Cc1c(CNC2CCCCCC2)c(C(=O)O)c(C)n1Cc1ccc(F)cc1Cl`, the survival was 80% (inactive). On to `Cc1nc2nc(NC(=O)c3cccc(Cl)c3)[nH]n2c(=O)c1Cc1ccccc1`, for which the survival is 111% (inactive). `Cc1ccc2oc(-c3cc(NC(=O)c4oc5ccccc5c4C)ccc3Cl)nc2c1`: the survival is 62% (inactive).

For `Cc1cccc(C(=O)OCc2cc(=O)n3nc(-c4cccs4)sc3n2)c1`, the survival is 101% (inactive). In the case of `CCn1cc(S(=O)(=O)c2cc(C)cc(C)c2)c(=O)c2cc(F)c(N3CCCCC3)cc21`, the survival was 86% (inactive). With `CCCCSc1nnc2c(n1)OC(c1ccc(Br)s1)Nc1ccccc1-2` (stereo not given), the survival was 10% (active).
